Screening results: PubChem BioAssay, several laboratories
ADAM17 inh: ADAM17 inhibitors, primary screen, biochemical, QFRET. Disintegrin and metalloproteinase domain-containing protein 17 (Homo sapiens), P78536. recombinant ADAM17, EDANS/DABCYL FRET peptide cleavage. inhibition, % at 6.95 µM. actives 0.83% (n = 370,000);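 active means inhibition above the mean of compounds lying between control limits plus 3 SD, set per campaign, cut at about 8.5% in these data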
ADAM10 inh: human ADAM10 inhibitors, primary screen, biochemical, QFRET, HTS; Disintegrin and metalloproteinase domain-containing protein 10 (Homo sapiens), O14672; recombinant ADAM10, EDANS/DABCYL FRET peptide cleavage, 3 h; inhibition, % at 7 µM; actives 0.62% (n = 370,000);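 active means inhibition above a per-campaign cutoff equal to the mean of compounds falling between control-based bounds plus 3 SD, cut at about 20% in these data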
Target sequence (O14672 214-748 limits assumed): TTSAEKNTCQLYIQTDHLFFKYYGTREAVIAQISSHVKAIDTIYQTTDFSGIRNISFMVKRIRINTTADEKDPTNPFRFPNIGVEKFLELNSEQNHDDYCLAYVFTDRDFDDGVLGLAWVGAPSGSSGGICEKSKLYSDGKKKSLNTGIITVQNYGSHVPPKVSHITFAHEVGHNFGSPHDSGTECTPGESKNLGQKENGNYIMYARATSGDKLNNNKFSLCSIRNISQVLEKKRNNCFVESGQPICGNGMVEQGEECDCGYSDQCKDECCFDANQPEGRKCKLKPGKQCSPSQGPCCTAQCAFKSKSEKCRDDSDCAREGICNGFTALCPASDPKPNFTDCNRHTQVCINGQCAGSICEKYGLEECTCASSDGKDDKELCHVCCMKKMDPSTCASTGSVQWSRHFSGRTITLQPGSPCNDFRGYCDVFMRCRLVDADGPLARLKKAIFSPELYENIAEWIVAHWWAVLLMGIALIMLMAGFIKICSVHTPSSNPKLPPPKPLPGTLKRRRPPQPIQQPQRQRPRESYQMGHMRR
rRNA inh HTS: reduced GFP signal of wild-type E. coli, primary screen, bacterial rRNA inhibitor project, GFP/RFP fluorescence, OD600, single point; GFP signal change (wild-type ribosome), % (test concentration not listed); actives 1.6% (n = 350,000); AID 720706, 2013; E. coli WT GFP vs humanized-ribosome RFP mutants, 24 h; stronger effect = lower value; DMSO median 0, no signal -100;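 active means significant combined selectivity score with lowered wild-type GFP, culture density cut under 30%, mutant RFP and density less affected; inactive means any of these conditions unmet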
FGF22 binding: binders of human FGF22 protein, primary screen, FGF22 synaptogenesis inhibitor project, biophysical, thermal shift, single point; actives 1.5% (n = 340,000); Fibroblast growth factor 22 (Homo sapiens), Q9HCT0; recombinant FGF22 thermal shift, SYPRO orange fluorescence; percent of sucrose octasulfate shift, DMSO zero; activity (Tm shift, normalised), % at 9.99 µM;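 active means mean Tm shift, scaled 0 neutral to 100 positive control, at about 1.3% or above, every replicate too, limit read from the data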
Target sequence (Q9HCT0 whole entry, looked up): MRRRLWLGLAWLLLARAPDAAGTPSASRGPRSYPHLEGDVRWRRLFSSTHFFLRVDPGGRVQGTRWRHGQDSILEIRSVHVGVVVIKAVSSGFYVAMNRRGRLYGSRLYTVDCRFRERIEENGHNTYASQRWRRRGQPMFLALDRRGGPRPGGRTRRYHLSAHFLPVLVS
proKLK7 act: proKLK7 zymogen activators, primary screen, biochemical, fluorescence intensity; Kallikrein-7 (Homo sapiens), P49862; AID 652039, 2013; activation, % at 7 µM; actives 0.9% (n = 370,000); purified proKLK7, EDANS-DABCYL substrate fluorescence; 100% is mature enzyme control, 0% vehicle;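 active means activation above the mean of all tested compounds plus 3 SD, computed per campaign excluding outliers beyond control limits, cut at about 13% in these data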
Large screens that a line does not name were inactive. This is a sample that favours compounds with a hit; in the whole collection about 3.8% have one here.

CCCNC(=O)N1CC2(C1)CN(C(=O)COC)[C@H](CO)c1c2c2ccc(OC)cc2n1C	none (no result: ADAM17 inh, ADAM10 inh, FGF22 binding, proKLK7 act)
N#C/C(=N\Nc1ccc(F)cc1)C(=N)N1CCCCC1	none (no result: rRNA inh HTS, FGF22 binding)
CN(CC(=O)Nc1ccccc1Cl)C(=O)c1cccc(S(=O)(=O)N2CCN(c3ccc(F)cc3)CC2)c1	rRNA inh HTS -25
CCCCN1C(=O)CC(SC2CC(=O)N(CCCC)C2=O)C1=O (centres undefined)	FGF22 binding 43
O=C(N/N=C/c1cc2c(cc1Br)OCO2)c1cccnc1	FGF22 binding 43.4
Cc1cccc(NC(=O)NC(C)C(c2ccccc2)N2CCN(C)CC2)c1 (centres undefined)	FGF22 binding 43
COc1ccc(OC)c(NC(=O)C2C(C(=O)O)C3(Cl)C(Cl)=C(Cl)C2(Cl)C3(Cl)Cl)c1 (centres undefined)	rRNA inh HTS -19
COCC(=O)N(C)C[C@@H]1Oc2ncc(C#Cc3cccnc3)cc2C(=O)N([C@H](C)CO)C[C@@H]1C	none (no result: ADAM17 inh, ADAM10 inh, proKLK7 act)
O=C(CCn1c2c(c3ccccc31)CCCC2)NNC(=O)c1ccc(Cl)c([N+](=O)[O-])c1	none
COc1ccc2c3c([nH]c2c1)[C@@H](CO)NCC31CN(Cc2ccccc2F)C1	none (no result: ADAM17 inh, ADAM10 inh, proKLK7 act)
CCC1(C)COC(C)(CC(=O)NNC(=O)Nc2ccccc2)OC1 (centres undefined)	FGF22 binding 43.5 (no result: rRNA inh HTS)
O=C(NN=Cc1ccccc1O)C1CC1	FGF22 binding 43
O=C(NCC1CCCO1)c1ccc(-c2cccc(C(F)(F)F)c2)o1 (centres undefined)	none
C[C@@H]1CN([C@@H](C)CO)C(=O)Cc2cc(NS(C)(=O)=O)ccc2O[C@H]1CN(C)C(=O)Nc1ccc2c(c1)OCO2	none (no result: ADAM17 inh, ADAM10 inh, proKLK7 act)
Cc1nn(-c2ccccc2)c(C)c1C(=O)OC(C)C(=O)Nc1ccc(C(N)=O)cc1 (centres undefined)	FGF22 binding 43.0
CC1(C)CC2CC(C)(CN2S(=O)(=O)c2ccc(C(=O)Nc3cccc(S(=O)(=O)N4CCOCC4)c3)cc2)C1 (centres undefined)	ADAM17 inh 20, ADAM10 inh 26
CC12CCC(/C(=C/NNc3ccc([N+](=O)[O-])cc3[N+](=O)[O-])C1=O)C2(C)C (centres undefined)	rRNA inh HTS -23
Cn1c(=O)c2[nH]c(CCCCCc3nc4ccccc4[nH]3)nc2n(C)c1=O	none (no result: FGF22 binding)
COc1ccc(NC(=O)CN2C(=O)N(C)Cc3ccccc32)c(C)c1	FGF22 binding 44.1
O=c1cc(-c2ccccc2)c2cc(Cl)c(O)c(CN3CCOCC3)c2o1	none
C/C(=N/NC(=O)c1ccc(-c2ccccc2)cc1)c1cccc(O)c1	rRNA inh HTS -26
Cc1ccc(SCc2noc(C(=O)NCC3CCCO3)c2C(=O)O)cc1C (centres undefined)	rRNA inh HTS -24
C[C@@H]1CCCCO[C@H](CN(C)Cc2ccc(C(=O)O)cc2)[C@H](C)CN([C@H](C)CO)C(=O)c2cc(NC(=O)CCC(F)(F)F)ccc2O1	none (no result: ADAM17 inh, ADAM10 inh, proKLK7 act)
CCN(CC)S(=O)(=O)c1ccc2c(c1)nc(CCC(=O)Nc1cccc(C(F)(F)F)c1)n2CC	ADAM17 inh 10.4 (no result: rRNA inh HTS, FGF22 binding)
Cc1cccc(N=NC(=S)NNc2cccc(C)c2)c1	rRNA inh HTS -20
CCC(=O)N1CC(=O)N2[C@H](C1)[C@H](c1ccc(C3=CCCCC3)cc1)[C@@H]2CO	none (no result: ADAM17 inh, ADAM10 inh, FGF22 binding, proKLK7 act)
C[C@H]1CN(C)C(=O)Cc2ccccc2O[C@@H]1CN(C)C	none (no result: ADAM17 inh, ADAM10 inh, FGF22 binding, proKLK7 act)
Oc1ccc(/C=N/Nc2cc(N3CCCC3)nc(N3CCCC3)n2)cc1	none (no result: rRNA inh HTS, FGF22 binding)
C[C@H](CO)N1C[C@H](C)[C@@H](CN(C)Cc2ccc(-c3ccccc3)cc2)Oc2c(NC(=O)C3CC3)cccc2C1=O	FGF22 binding 147.9 (no result: ADAM17 inh, ADAM10 inh, proKLK7 act)
CC1(C)CC(NC(=S)NC2CC2)CC(C)(C)N1	FGF22 binding 43.4
Cn1c(=O)c2[nH]c(CCNC(=O)c3ccccc3)nc2n(C)c1=O	FGF22 binding 43
Cc1nn(Cc2ccc(C(=O)Nc3ccccc3F)cc2)c(C)c1Cl	rRNA inh HTS -24
CC(C)C[C@H]1CNC(=S)N1CC1CCCN1C[C@H](Cc1ccccc1)N1C[C@H](Cc2ccc(O)cc2)N(CC2CCCCCC2)C1=S (some centres undefined)	none
C[C@@H]1CN([C@H](C)CO)C(=O)c2cc(-c3cccc(C#N)c3)cnc2O[C@H]1CN(C)Cc1ccncc1	none (no result: ADAM17 inh, ADAM10 inh, proKLK7 act)
CCOc1ccc(C(=O)NCC(=O)OCC(=O)N2CCCC2)cc1	FGF22 binding 43.5
COCC(=O)Nc1ccc2c(c1)OC[C@H](C)N(CC1CCCCC1)C[C@@H](C)[C@@H](OC)CN(C)C2=O	none (no result: ADAM17 inh, ADAM10 inh, proKLK7 act)
C[C@@H]1CCCCO[C@H](CN(C)C(=O)Nc2ccc(F)cc2)[C@H](C)CN([C@@H](C)CO)C(=O)c2cc(NC(=O)c3ccccc3)ccc2O1	none (no result: ADAM17 inh, ADAM10 inh, proKLK7 act)
Cc1c(/C=N/O)c2ccccn2c1C(=O)c1ccc(F)cc1	rRNA inh HTS -28
CCCNC(=O)N[C@@H]1CC[C@H](CC(=O)NC2CCCCC2)O[C@@H]1CO	none (no result: ADAM17 inh, ADAM10 inh, proKLK7 act)
COc1ccc(S(=O)(=O)Nc2ccc3c(c2)C(=O)N([C@H](C)CO)C[C@@H](C)[C@@H](CN(C)C(=O)Nc2cccc4ccccc24)OCCCC[C@@H](C)O3)cc1	none (no result: ADAM17 inh, ADAM10 inh, proKLK7 act)
C[C@H](CO)N1C[C@H](C)[C@H](CN(C)C(=O)CC2CC2)Oc2cc(C#CC(C)(C)O)ccc2S1(=O)=O	none (no result: ADAM17 inh, ADAM10 inh, proKLK7 act)
Fc1ccccc1-c1nc2ccccc2[nH]1	none
COc1ccc(/C=N/NC(=O)c2ccc(CSc3nncn3C)cc2)cc1OC	none
CC(C)(C)OC(=O)NCCC(=O)N/N=C/c1cccc2cccnc12	rRNA inh HTS -16.3
COc1cc(/C=C(\C#N)C(=O)N2CCc3ccccc32)ccc1O	rRNA inh HTS -32.8
O=C(N/N=C/c1ccccc1O)C1SCCCS1	rRNA inh HTS -14
S=c1[nH]nc(-c2ccccc2)n1/N=C/c1cccs1	rRNA inh HTS -18.9 (no result: ADAM17 inh, ADAM10 inh, FGF22 binding, proKLK7 act)
Cc1cc(OCC(=O)N2CCc3ccccc3C2)c2c(-c3ccccc3)cc(=O)oc2c1	none (no result: rRNA inh HTS, FGF22 binding)
CN(Cc1ccccc1)C1=CC(=[N+]2CCCC2)CC(C)(C)C1	rRNA inh HTS -33
CCS(=O)(=O)N1CCC2(CC1)CN(S(=O)(=O)c1cccc(OC)c1)[C@@H](CO)c1[nH]c3cc(OC)ccc3c12	none (no result: ADAM17 inh, ADAM10 inh, proKLK7 act)
Cc1ccc(C#N)c(SCc2ccccc2F)n1	rRNA inh HTS -25.4
Cc1ccc(C(=O)CSc2nnnn2Cc2ccccc2)cc1C	rRNA inh HTS -28
CCOC(=O)c1cnc2ccccc2c1Nc1cccc(C(=O)O)c1	none
CCN(c1ccccc1)S(=O)(=O)c1ccc(Cl)c(NC(=O)CSc2nnc(C)s2)c1	rRNA inh HTS -31.9
O=C(Nc1ccccc1C(=O)O)c1cc(S(=O)(=O)N2CCCCCC2)ccc1Cl	rRNA inh HTS -43.5
C[C@@H]1CN([C@H](C)CO)C(=O)c2cccc(NS(=O)(=O)c3ccccc3)c2O[C@H]1CN(C)S(=O)(=O)c1ccc(Cl)cc1	none (no result: ADAM17 inh, ADAM10 inh, proKLK7 act)
O=C(CNc1ccc2c(c1)OCO2)N/N=C\c1ccccc1Cl	none
CCCCNC(=O)CC1S/C(=N/N=C/c2ccc(OC)cc2)NC1=O (centres undefined)	none
C[C@H]1CN([C@@H](C)CO)C(=O)c2cccc(NC(=O)Nc3ccc(F)cc3)c2O[C@@H]1CN(C)Cc1ccc(Oc2ccccc2)cc1	none (no result: ADAM17 inh, ADAM10 inh, proKLK7 act)
